Laboratory results as given in PubChem BioAssay AID731 (The Scripps Research Institute Molecular Screening Center, 2007).
Screen size: about 200,000 compounds; about 520 (0.26%) were called active. No stated cut-off is given here; in the data, active means activation above about 23%; inactive means the rest. The entries come from a sample that favours actives as a whole.

What follows are compounds tested against Peroxisome proliferator-activated receptor gamma (Homo sapiens) (UniProt P37231) (assay: enhancers of SRC-3 binding to PPARgamma – biochemical, primary screen (AID 731;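 further: 0% = DMSO and 100% = reference agonist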)). Conditions: biochemical PPARgamma/SRC-3 coactivator recruitment assay; at 8 µM; hits give high values.
Chain of Peroxisome proliferator-activated receptor gamma (Homo sapiens) (P37231 whole entry, looked up): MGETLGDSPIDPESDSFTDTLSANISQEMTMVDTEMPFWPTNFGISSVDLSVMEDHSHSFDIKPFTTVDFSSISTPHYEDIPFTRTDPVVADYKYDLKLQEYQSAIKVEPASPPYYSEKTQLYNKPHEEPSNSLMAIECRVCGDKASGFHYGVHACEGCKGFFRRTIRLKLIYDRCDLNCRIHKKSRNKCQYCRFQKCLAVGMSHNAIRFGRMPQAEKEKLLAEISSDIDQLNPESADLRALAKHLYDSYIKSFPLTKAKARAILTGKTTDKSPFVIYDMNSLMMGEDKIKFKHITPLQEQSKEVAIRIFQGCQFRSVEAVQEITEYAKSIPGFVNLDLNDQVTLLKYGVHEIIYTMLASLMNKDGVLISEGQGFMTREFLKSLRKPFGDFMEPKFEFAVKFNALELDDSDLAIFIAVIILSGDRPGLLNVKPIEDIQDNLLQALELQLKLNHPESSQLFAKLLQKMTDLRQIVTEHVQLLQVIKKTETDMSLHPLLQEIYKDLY

activation, active:
COC(=O)c1ccccc1SC1CC(=O)N(c2cccc(C)c2)C1=O (stereo not drawn) 33%, Cn1c(-c2sc3cc(C(F)(F)F)cnc3c2-c2ccccc2)n[nH]c1=S 50%, O=C(CSc1c2c(nc3ccc(Cl)cc13)CCCC2)NCc1ccco1 31.6%, CC(=O)c1ccc(S(=O)(=O)N2CCN(c3nc4c(C)c(C)ccc4cc3C#N)CC2)cc1 56.6%, CNC(=S)N1N=C(c2ccccc2)CC1c1ccc(Br)cc1 (stereo not drawn) 34.4%, CCN(CCCNC(=O)CSc1cc(=O)n(C)c2cc(Cl)ccc12)Cc1ccccc1 42.4%, Cn1c(=O)cc(SCC(=O)N2CCCC2)c2cc(Cl)ccc21 39.3%

activation, inactive:
CCN(CC)S(=O)(=O)c1ccc(Cl)c(C(=O)NC(C)C(c2cccs2)N2CCCC2)c1 (stereo not drawn) 5.06%, O=C(/C=C/c1ccc(Cl)cc1Cl)NCc1ccco1 -0.09%, O=C(CNC(=O)C(c1ccccc1)c1ccccc1)N/N=C\c1ccc2c(c1)OCO2 -7.73%, COC(C(=O)NCc1ccccc1C)c1ccccc1 (stereo not drawn) -1.48%, COc1cc(NS(=O)(=O)c2ccc(NC(=O)c3ccc(S(=O)(=O)N4CCCCC4)cc3)cc2)ncn1 -0.22%, Cc1ccc(S(=O)(=O)N(C)CC(=O)OCC(=O)N2CC(=O)Nc3ccccc32)cc1 -1.93%, CCc1nnc(NC(=O)Cc2cccs2)s1 0.13%, Cc1ccc(N2C(=O)C3C(c4ccccc4)(C2=O)C3(c2ccccc2)c2ccccc2)cc1 (stereo not drawn) -5.3%, COc1ccc(OC)c(CNC(=O)c2cc(=O)[nH]c3ccc(S(=O)(=O)N4CCCC4)cc23)c1 1.02%, O=C(NCc1ccccc1)C1=C[C@@H](C2CCCCC2)C[C@@H](OCc2ccc(CO)cc2)O1 -1.47%, Cc1cc(C(=O)CSc2nc(N)cc(=O)[nH]2)c(C)n1CCc1ccc(Cl)cc1 5.4%, CCC1(CC)NC(=O)N(CC(=O)OCC(=O)Nc2ccc(C(F)(F)F)cc2)C1=O -5.07%, CN(C)N(C)C(=O)C(O)(c1ccccc1)c1ccccc1 3.14%, O=C(NCc1ccco1)C(=O)c1cn(CC(=O)N2CCCCCC2)c2ccccc12 4.6%, O=C(C1CCN(C2CCN(Cc3ccc4cc(F)ccc4n3)CC2)CC1)N1CCCC1 3.24%, Cc1ccc(Cl)cc1NC(=O)C1CCN(S(C)(=O)=O)CC1 -1.48%, O=C(N/C(=C\c1ccc(F)cc1)C(=O)N1CCCCCC1)c1ccccc1 2.6%, O=C(O)CCS(=O)(=O)c1ccc(-c2ccccc2)cc1 -2.87%, CC(=O)N1CC(C)c2scc(C)[n+]2-c2ccccc21 (stereo not drawn) 0.84%, O=C(O)Cc1sc(-c2ccc(C(=O)O)cc2)nc1-c1ccccc1 8.03%, COc1ccc2c(Cl)c(C(=O)NCc3ccco3)sc2c1 -2.31%, O=C(CCc1nnc(CCCCc2ccccc2)o1)NC(c1cccnc1)C(F)(F)F (stereo not drawn) 0.98%, O=C(O)CCCCOn1ccnc1 -4.37%, Cc1ccc(C(=O)N/C(=C\c2ccco2)C(=O)N2CCSCC2)cc1C -0.93%, CCOC(=O)c1c(C)nc2c(c1C)c(=O)oc1ccccc12 15.5%, CC1CC(C)CN(CCC(=O)Nc2ccc3c(c2)CCC3)C1 (stereo not drawn) 6.43%
